VP16 counter: VP16 counterscreen qHTS for inhibitors of ROR gamma transcriptional activity | Drosophila S2 Gal4-VP16 UAS-luciferase, luminescence, 20 h | Potency, µM (top dose mostly 53.6 µM), for inactives: top-dose activity, negative = inhibition, usual class: inhibitors | actives 3.5% (n = 310,000) | AID 2546, 2010;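 further: Gal4-VP16 expression switched on by copper sulfate through the metallothionein promoter; potency means the concentration at half of the fitted maximal effect; nearly all actives have a fitted effect of over 50% in size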
RORg inh: qHTS for inhibitors of ROR gamma transcriptional activity. AID 2551, 2010. Potency, µM (top dose mostly 53.6 µM), for inactives: at the highest dose activity change, negative = inhibition, hits mostly inhibitors. actives 5.4% (n = 310,000). Drosophila S2 Gal4-RORgamma UAS-luciferase reporter, 20 h. Nuclear receptor ROR-gamma (Mus musculus), P51450; further: potency means the concentration at half of the fitted maximal effect; nearly all actives have a fitted effect of over 60% in size
Target sequence (P51450 whole entry, looked up, the tested form may be a part): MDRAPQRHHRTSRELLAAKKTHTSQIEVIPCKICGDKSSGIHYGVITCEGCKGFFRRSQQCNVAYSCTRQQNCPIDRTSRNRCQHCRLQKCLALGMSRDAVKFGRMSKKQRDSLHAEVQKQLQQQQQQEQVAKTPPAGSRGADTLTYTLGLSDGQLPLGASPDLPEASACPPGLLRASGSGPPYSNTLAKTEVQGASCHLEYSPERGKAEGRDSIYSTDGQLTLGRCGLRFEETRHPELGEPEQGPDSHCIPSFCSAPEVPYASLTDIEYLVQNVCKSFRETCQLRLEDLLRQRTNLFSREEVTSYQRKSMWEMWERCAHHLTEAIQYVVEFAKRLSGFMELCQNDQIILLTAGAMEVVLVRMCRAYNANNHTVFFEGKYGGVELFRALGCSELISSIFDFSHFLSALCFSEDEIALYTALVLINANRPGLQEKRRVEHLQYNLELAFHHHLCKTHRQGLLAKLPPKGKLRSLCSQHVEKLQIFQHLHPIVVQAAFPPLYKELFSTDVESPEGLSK
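In this cell-based reporter format, copper sulfate (700 uM final) drives Gal4–ROR gamma fusion expression from a metallothionein promoter in Drosophila Schneider cells; compounds preincubated 1 hr, reporter read after 20 hr at ambient temperature.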
DT40 TDP1 no CPT: qHTS for Inhibitors of human tyrosyl-DNA phosphodiesterase 1 (TDP1): qHTS in cells in absence of CPT; DT40 Tdp1-/- hTDP1 cells, no CPT, ATP luminescence, 48 h; Potency, µM (doses to about 46.2 µM), inactives show at the highest dose activity change, negative = growth inhibition, most hits filed as inhibitors; actives 15% (n = 420,000); further: potency means the concentration at half of the fitted maximal effect; nearly all actives have a fitted effect of over 55% in size
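Seeded 400 DT40-hTDP1 cells/well (vehicle DMSO, no 20 nM CPT); pinned compounds; ≥48 hr at 37 °C; CellTiter-Glo luminescence as viability measure.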
TDP1 cell CPT: qHTS for Inhibitors of human tyrosyl-DNA phosphodiesterase 1 (TDP1): qHTS in cells in presence of CPT; chicken DT40 Tdp1-/-;hTDP1 cells + 20 nM CPT, ATP luminescence, 48 h; Potency, µM (doses to about 46.2 µM), without a hit: top-dose activity change, negative = growth inhibition, usual class: inhibitors; actives 12% (n = 420,000); AID 686979, 2013; further: potency means the concentration at half of the fitted maximal effect; nearly all actives have a fitted effect of over 55% in size
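Chicken DT40 Tdp1-/- cells complemented with human TDP1, 400 cells/well, exposed to compounds plus 20 nM camptothecin for at least 48 h at 37 C; viability read as ATP content by CellTiter-Glo luminescence.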
LDHA block: qHTS assay for inhibitors of human lactate dehydrogenase; L-lactate dehydrogenase A chain (Homo sapiens), P00338; purified LDHA, NADH/diaphorase-resazurin fluorescence; active compounds read low; activity change, % (values are at about 110 or 230 µM); actives 0.15% (n = 480,000); AID 1347041, 2019; in the data active means activity change below about -30%; inconclusive means mostly about -25% to -30%;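 further: plate controls were DMSO wells for no effect and wells without enzyme for full effect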
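Human LDH5 (2 nM) was incubated with 0.06 mM NADH and 0.2 mM pyruvate for 5 min at room temperature in Tris pH 7.4. Remaining NADH was coupled through diaphorase/resazurin, and resorufin fluorescence was read at 0 and 20 min.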
IL-1B inflam inh: qHTS for Inhibitors of Inflammasome Signaling: IL-1-beta AlphaLISA Primary Screen. THP-1 LPS/ATP IL-1B secretion, AlphaLISA, 16 h; active compounds read low. activity change, % at 57.5 µM. actives 4.7% (n = 360,000). AID 743279, 2014; in the data active means activity change below about -50%; inconclusive means mostly about -30% to -49%
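Secreted IL-1B measured by AlphaLISA bead assay after 16 h compound exposure of THP-1 cells; compounds (final up to 57.5 uM) added 1 h before LPS (250 ng/mL) and ATP (1.25 mM) stimulation; lower signal means less secretion.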
* hit, by the source's call; ? = inconclusive; . = not tested or not shown; [ ] = remark or other dose. Rows were chosen to be rich in hits. Some 18% of all compounds tested hit in one or more screens of this group. Unless noted, the call rests on the fitted dose curve; in most records, active means well fitted curve in the direction sought with a large enough effect; inconclusive means small, poorly fitted or top-dose-only effect, or another doubt; inactive means no such curve, though single readings can be large; an effect the other way counts as inactive or inconclusive. Unless noted, on the % scale 0 is the no-effect control and ±100 the full control effect.

SMILES	VP16 counter	RORg inh	DT40 TDP1 no CPT	TDP1 cell CPT	LDHA block	IL-1B inflam inh
Cc1ccc2c(=O)cc(C(=O)N3CCOC34CCN(C)CC4)oc2c1	.	.	.	.	-0.8	.
COc1ccccc1/C=C/C=N/N1CCN(Cc2ccccc2)CC1	?	8.7%	-28.3%	12.1%	-4.6	-2.5
CCC(C)n1c(OC)nc2c1c(=O)n(C)c(=O)n2C (stereo not given)	-6.4%	41.7%	?	23.1µM*	1.0	12.5
COc1ccc(NC(=O)CN(C)C(=O)C(Sc2ccccc2)c2ccccc2)cc1 (stereo not given)	.	.	?	16.4µM*	2.4	6.1
CC1(C(=O)NS(=O)(=O)c2ccc(F)cc2F)CCN1C(=O)CC(c1ccccc1)c1ccccc1 (stereo not given)	.	.	?	?	-10.1	26.1
Cc1ccc(OCc2nc3ccc(Cl)cc3[nH]2)cc1C	.	.	.	.	-0.7	.
CN(Cc1cccs1)C(=O)Cn1c(=O)c2c(ncn2C2CCCC2)n(Cc2ccccc2)c1=O	.	.	.	.	-4.4	.
COc1ccc(-c2nc3ccc(Cl)cn3c2Cc2ccsc2)cc1OC	.	.	?	?	0.0	-23.4
Cn1nc(C(C)(C)C)cc1C(=O)N1CCCCC1c1cc(C(=O)NCc2ccccc2)no1 (stereo not given)	.	.	10.3µM*	10.3µM*	0.7	0.0
CCC(C(=O)OCC(=O)c1c(N)n(CC(C)C)c(=O)n(C)c1=O)c1ccccc1 (stereo not given)	.	.	23.1µM*	20.6µM*	0.3	-12.0
C/C(=N\NC(=O)c1cccnc1)c1cccc([N+](=O)[O-])c1	-2.7%[10 µM]	0.9%	-24.7%	2.8%	-8.7	-24.8
CCn1c(NC(=O)C2CCCCC2)nc2ccccc21	0.891µM*	0.355µM*	13µM*	18.4µM*	-5.7	-11.9
Cc1cc(C)c2ccc(C(=O)O)cc2n1	.	.	.	.	3.9	.
CC(C(=O)NCCCn1ccnc1)(c1ccccc1)c1ccccc1	-2.2%	-27.8%	18.4µM*	14.6µM*	-0.8	-28.0
O=C(NC1CCCCC1)C(c1cccs1)N(Cc1cccs1)C(=O)c1cccs1 (stereo not given)	-3.4%	0.1%	16.4µM*	18.4µM*	-7.5	-66.4*
Cc1cccc(C(=O)Nc2ccc(S(=O)(=O)N(Cc3ccccc3)c3ccccc3)cc2)c1	.	.	10.3µM*	?	-2.5	.
COc1ccc(CCNC(=O)c2cccs2)cc1OC	-2.3%	20.6%	1.6%	-7.5%	-13.2	-5.9
CCc1cccc(C)c1NC(=O)C1CC=CCC1C(=O)O (stereo not given)	-7.3%[10 µM]	-3.3%	20.6µM*	?	-7.8	-0.4
O=C(COc1ccc(S(=O)(=O)NC2CCCC2)cc1)NCc1ccncc1	.	.	.	.	-9.4	.
CCOC(=O)C1CCN(C(=O)Cn2nc(CC)n3c(cc4sccc43)c2=O)CC1	.	.	18.4µM*	?	3.3	.
Cc1ccccc1C(=O)n1nc(-c2ccco2)nc1NCc1cccs1	.	.	?	13µM*	-12.6	.
CC(=O)c1cccc(NC(=S)NC(=O)c2ccc(Br)cc2)c1	10µM*	5.62µM*	-13.2%	-5.3%	-2.9	6.0
O=C(Nc1cccc(F)c1)N1CCC2(CC1)CCN(C(=O)c1cccc(F)c1)CC2	7.5%	3.3%	20.6µM*	-6.3%	.	.
COc1cc(C)ccc1OC(=O)C(C)Oc1ccc(Cl)cc1Cl (stereo not given)	.	.	.	.	4.1	.
CC(C(=O)N1CCCCC1)N(C)CC(=O)Nc1ccc(F)c(F)c1F (stereo not given)	.	.	4.7%	-3.3%	-1.5	1.5
SMILES	VP16 counter	RORg inh	DT40 TDP1 no CPT	TDP1 cell CPT	LDHA block	IL-1B inflam inh
CC(C)c1ccc2[nH]c3c(c2c1)CCC/C3=N\NC(=O)c1ccncc1	5.01µM*	0.891µM*	18.4µM*	23.1µM*	4.3	-52.5*
O=S(=O)(O)c1cc(O)c2c(N=Nc3ccc(Nc4ccccc4)c4c(S(=O)(=O)O)cccc34)cc(S(=O)(=O)O)cc2c1	-7.5%	?	13.3µM*	18.8µM*	.	.
O=C(N/N=C/c1c[nH]c2ccccc12)c1ccc(Br)cc1	?	?	-28.5%	6.6%	-3.3	?
CC(C)c1ccc(-c2csc(Nc3ccc(S(N)(=O)=O)cc3)n2)cc1	.	.	.	.	-1.9	.
O=C(O)CCSCC(=O)c1ccc(Br)cc1	.	.	.	.	8.2	.
Cc1nc(Oc2ccc(S(=O)(=O)N3CCOCC3)cc2Cl)c2c3c(sc2n1)CCCC3	2.0%	-11.4%	?	?	-1.4	-51.5*
O=C(CCNC(=O)C1CCCC1)NCCc1ccccc1	.	.	.	.	2.4	.
CCC1=Nc2cc(C(=O)NCC3CCCO3)ccc2Sc2ccc(Br)cc21 (stereo not given)	-5.1%	11.3%	3.26µM*	3.66µM*	-5.3	101.5
CCC1CCCCN1C(=S)NC(=O)c1cc(Br)ccc1Cl (stereo not given)	.	.	?	?	-2.6	23.3
Cc1occc1-c1nnc(SCC(=O)Nc2nc(C(C)(C)C)cs2)o1	?	?	10.3µM*	9.2µM*	-0.1	-0.5
Fc1ccc(-c2csc(NCC3CCCO3)n2)cc1 (stereo not given)	.	.	.	.	4.3	.
Cc1ccc(CN2CCN(/N=C/C=C/c3ccccc3[N+](=O)[O-])CC2)cc1	1.7%	36.9%	20.6µM*	16.4µM*	-7.5	-89.1*
COCCOc1nc2c(c(=O)n(C)c(=O)n2C)n1C(C)c1ccccc1 (stereo not given)	.	.	.	.	-35.6*	.
Oc1ccc(/C=N/n2c(-c3ccccc3)n[nH]c2=S)cc1	-8.7%	?	?	?	-3.7	7.8
COc1ccc(C(=O)Nc2cccc(C)c2)cc1	-15.6%	-33.3%	2.7%	-2.0%	0.0	-4.8
O/N=C/c1ccc(OCc2ccc(Cl)cc2Cl)cc1	.	.	.	.	-1.0	.
Cc1ccc(-c2n[nH]c(=O)c3ccccc23)cc1S(=O)(=O)NCC1CCCO1 (stereo not given)	3.2%	-1.5%	?	?	-3.1	22.8
Cc1ccc(S(=O)(=O)NCC(=O)OCN2C(=O)c3ccccc3C2=O)cc1	2.4%	3.7%	20.6µM*	?	-1.7	17.0
CCn1nc(C(=O)OCC(=O)Nc2ccc(Cl)c(C(F)(F)F)c2)c2ccccc2c1=O	.	.	.	.	5.9	.
Nc1nnc(SCC(=O)Nc2cccc(F)c2)s1	.	.	11.4%	15.4%	-7.7	.
CCCCC(=O)Nc1ccc2c(c1)nc(CN1CCN(C(=O)OCC)CC1)n2C	-1.4%	18.2%	-29.2%	?	-1.5	26.2
O=C(Cc1ccc(F)cc1)Nc1cc(S(=O)(=O)N2CCOCC2)ccc1N1CCCCC1	.	.	23.1µM*	?	1.4	20.1
Cc1cccc(OCCNc2ccc([N+](=O)[O-])cn2)c1	-4.6%[10 µM]	8.5%	?	-21.0%	-6.0	30.4
